Measured values reported in the supplement of paper PMC13380429.

tested on: Vero E6 infected with SARS-CoV-2; assay: morphology score (similarity to uninfected cells); higher = more like uninfected cells; settings: 24 h

Row | Compound | morphology score
1 | O=[N+]([O-])c1c(Nc2cc(F)cc(Cl)c2)ccc2nonc12 (10 µM) | 0.097
2 | CNc1ncnc2c1ncn2[C@@H]1O[C@H](CO)[C@@H](O)[C@H]1O [N6-methyladenosine] (10 µM) | -0.0577
3 | C[C@@H]1CN(CCCn2c3ccccc3c3ccccc32)C[C@H](C)N1 [rimcazole] (10 µM) | 0.623
4 | CN[C@@H]1[C@H](O[C@H]2[C@H](O[C@H]3[C@H](O)[C@@H](O)[C@H](NC(=N)N)[C@@H](O)[C@@H]3NC(=N)N)O[C@@H](C)[C@]2(O)CO)O[C@@H](CO)[C@H](O)[C@H]1O [dihydrostreptomycin] (10 µM) | -0.0119
5 | COc1cc(N)c(Cl)cc1C(=O)OCCCN1CCCCC1 (10 µM) | 0.0833
6 | Cc1ccc2c(=O)c3cccc(CC(=O)O)c3oc2c1C (10 µM) | -0.0879
7 | CC#CCOC(=O)c1c(C)nc2sc3c(c2c1N)CCC(O)C3 (centres undefined) (10 µM) | 0.151
8 | O=C1O[C@H](CO)[C@@H](O)[C@H](O)[C@H]1O [gluconolactone] (10 µM) | 0.0736
9 | CC(C)c1ccc(C(=O)c2cccs2)c(SCCCCCCCCN(C)C)n1 (0.833333 µM) | 0.361
10 | O=C(c1ccc(CN2CCOCC2)cc1)N1CCN(C2CC2)CC1 [bavisant] (10 µM) | -0.0555
11 | C[C@@H]1CN(c2c(F)c(F)c3c(=O)c(C(=O)O)cn(C4CC4)c3c2F)C[C@H](C)N1 [orbifloxacin] (10 µM) | 0.149
12 | C1Cc2[nH]nc(-c3nn[nH]n3)c2C1 (10 µM) | -0.0417
13 | CN(CC(=O)O)C(=N)N [creatine] (10 µM) | 0.0148
14 | Cc1ccc(NC(=O)Nc2cc(C(F)(F)F)ccc2F)cc1Nc1ccc2c(c1)NC(=O)/C2=C\c1ccc[nH]1 (10 µM) | 0.567
15 | CN1C2CCC1CC(OC(c1ccccc1)c1ccc(Cl)cc1)C2 (centres undefined) (0.833333 µM) | 0.251
16 | CC(=O)Nc1ccc(C(=O)NC(C)(C)C)cc1 (10 µM) | 0.0601
17 | Clc1cccc(/C=N/N=C/c2cccc(Cl)c2)c1 [3,3'-dichlorobenzaldazine] (10 µM) | 0.288
18 | CCNC1(C(N)=O)CCN(c2ncnc3c2nc(-c2ccccc2Cl)n3-c2ccc(Cl)cc2)CC1 (10 µM) | -0.024
19 | Cc1cccc(C(=O)NCN2CCN(c3ccccc3C#N)CC2)c1 (10 µM) | 0.161
20 | CC(C)(C)CC(C)(C)c1ccc(OCCOCC[N+](C)(C)Cc2ccccc2)cc1 [benzethonium] (10 µM) | -0.104

Row | Compound | morphology score
21 | C/C=C1/[C@H](O[C@@H]2O[C@H](CO)[C@@H](O)[C@H](O)[C@H]2O)OC=C(C(=O)OC)[C@H]1CC(=O)OCCc1ccc(O)c(O)c1 [oleuropein] (10 µM) | -0.0158
22 | c1ccc(Cn2c(N3CCNCC3)nc3ccccc32)cc1 [lerisetron] (10 µM) | 0.0474
23 | Nc1c(-c2cccc(C(F)(F)F)c2)nsc1C(=O)O [amflutizole] (10 µM) | 0.00564
24 | CON [methoxyamine] (10 µM) | 0.192
25 | CCNC(=O)c1noc(-c2cc(C(C)C)c(O)cc2O)c1-c1ccc(CN2CCOCC2)cc1 (0.833333 µM) | 0.0632
26 | CCC(CC)Nc1cc(C)nc(Oc2c(C)cc(C)cc2C)c1C (10 µM) | 0.248
27 | c1ccc(C(NCc2cccnc2)(c2ccccc2)c2ccccc2)cc1 (10 µM) | -0.069
28 | CC(O)(C(=O)Nc1ccc(S(=O)(=O)c2ccccc2)cc1)C(F)(F)F (centres undefined) (10 µM) | 0.347
29 | O=C(O)c1ccc(OCCn2ccnc2)cc1 [dazoxiben] (10 µM) | 0.196
30 | CCOc1cc2ncc(C#N)c(Nc3ccc(F)c(Cl)c3)c2cc1NC(=O)/C=C/CN(C)C [pelitinib] (10 µM) | -0.188
31 | CCOC(=O)OC(C)OC1=C(C(=O)Nc2ccccn2)N(C)S(=O)(=O)c2ccccc21 (centres undefined) [ampiroxicam] (10 µM) | -0.00273
32 | COc1cc2c(cc1OC)CN(CCc1ccc(NC(=O)c3cccc4c(=O)c5cccc(OC)c5[nH]c34)cc1)CC2 [elacridar] (10 µM) | 0.0355
33 | Cc1cc(=O)oc2c(C=O)c(O)ccc12 (10 µM) | 0.206
34 | CNC(=O)c1ccccc1Nc1cc(Nc2ccc(N3CCOCC3)cc2OC)ncc1C(F)(F)F (10 µM) | -0.0543
35 | COc1ccc(C(=O)c2ccccc2)c(O)c1 [oxybenzone] (10 µM) | 0.131
36 | COc1ccc(-c2ccc3c(N4CCOCC4)nc(N4C[C@@H](C)O[C@@H](C)C4)nc3n2)cc1CO (0.833333 µM) | 0.12
37 | CCc1cc(/C(C)=N/OCc2ccc(C3CCCCC3)c(C(F)(F)F)c2)ccc1CN1CC(C(=O)O)C1 [siponimod] (10 µM) | 0.0973
38 | Nc1ncnc2c1c(-c1ccc(Oc3ccccc3)cc1)nn2C1CCCC1 (10 µM) | -0.00746
39 | CCN(CC)CCO[C@H]1CC[C@@]2(C)C(=CC[C@@H]3[C@@H]2CC[C@]2(C)C(=O)CC[C@@H]32)C1 (0.833333 µM) | 0.234
